Measurements taken from PubChem BioAssay (EPA / NIEHS).
Where “and” joins values, the source holds several entries; their conditions need not be identical. Equal entries are not always repeated. Results filed as inconclusive are left out. Calls of active or inactive are those of the source. Rule for the calls, unless noted: active = hit-call score of the fitted dose curve at least 0.9, where 1 is the maximum; inactive = score below 0.9.

How the values were obtained:
[1] = molecular target: X-box-binding protein 1 (Homo sapiens) (UniProt P17861); assay: ATG_Xbp1_CIS: Attagene CIS-FACTORIAL HepG2 Assay for human X-box Binding Protein 1 (XBP1) (AID 2282972); details: HepG2 XBP1 cis-element reporter, Attagene multiplex; actives raise or lower the signal
Sequence of X-box-binding protein 1 (Homo sapiens) (P17861 whole entry, looked up): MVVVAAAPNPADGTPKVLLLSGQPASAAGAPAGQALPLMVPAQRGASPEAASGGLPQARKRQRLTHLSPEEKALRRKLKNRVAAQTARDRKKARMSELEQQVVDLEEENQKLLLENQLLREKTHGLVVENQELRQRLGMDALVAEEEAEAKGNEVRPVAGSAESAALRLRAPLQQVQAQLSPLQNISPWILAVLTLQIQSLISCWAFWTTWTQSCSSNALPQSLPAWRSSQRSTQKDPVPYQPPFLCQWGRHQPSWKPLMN
In short: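 After a 24-hour chemical exposure of HepG2 cells carrying cis-regulated reporters, reporter mRNA levels are assessed. Quantification uses RT-PCR, 6-FAM labelling and capillary electrophoresis. Gain- or loss-of-signal is fitted against DMSO.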

[2] = ATG_M_19_TRANS: Attagene TRANS-FACTORIAL HepG2 Assay for M19 Transcription Factor (Internal Marker) (AID 2282974; active = hit-call score of the fitted dose curve at least 0.9, where 1 is the maximum); details: HepG2 Attagene TRANS-FACTORIAL M19 internal marker reporter
In short: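 24 h chemical exposure of transiently transfected HepG2 (MRTU library). RNA → oligo(dT) RT → PCR → 6-FAM labelling → HpaI cut → CE fluorescence. Positive-direction fit vs DMSO baseline; background internal-marker readout.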

[3] = ATG_GAL4_TRANS: Attagene TRANS-FACTORIAL HepG2 Assay for GAL4 (Internal Marker) (AID 2282976; active = hit-call score of the fitted dose curve at least 0.9, where 1 is the maximum); details: HepG2 Attagene TRANS GAL4 internal marker reporter
In short: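 Background-control readout: GAL4-UAS reporter transcript in transiently transfected HepG2 cells after 24 h compound exposure. Measured by RT-PCR, 6-FAM primer extension, HpaI digest and capillary electrophoresis; gain-of-signal fit versus DMSO.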

[4] = molecular target: Oxysterols receptor LXR-alpha (Homo sapiens) (UniProt Q13133); assay: ATG_LXRa_TRANS: Attagene TRANS-FACTORIAL HepG2 Assay for human Liver X Receptor alpha (LXRa) (AID 2282980; active = hit-call score of the fitted dose curve at least 0.9, where 1 is the maximum); details: HepG2 Attagene TRANS reporter, LXRa transactivation
Sequence of Oxysterols receptor LXR-alpha (Homo sapiens) (Q13133 whole entry, looked up, the tested form may be a part): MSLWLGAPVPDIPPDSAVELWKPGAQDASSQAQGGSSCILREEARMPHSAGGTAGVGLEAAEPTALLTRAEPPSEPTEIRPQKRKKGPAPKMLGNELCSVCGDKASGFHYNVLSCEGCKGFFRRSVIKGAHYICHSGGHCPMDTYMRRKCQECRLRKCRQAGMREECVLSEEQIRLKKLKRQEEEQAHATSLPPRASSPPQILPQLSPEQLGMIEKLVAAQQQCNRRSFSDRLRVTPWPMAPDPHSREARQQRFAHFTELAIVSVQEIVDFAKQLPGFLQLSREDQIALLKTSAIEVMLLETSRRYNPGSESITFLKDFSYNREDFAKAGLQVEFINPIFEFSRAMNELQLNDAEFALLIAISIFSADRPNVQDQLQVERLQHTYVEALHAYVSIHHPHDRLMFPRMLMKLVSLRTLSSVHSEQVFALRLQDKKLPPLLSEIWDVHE
In short: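 HepG2 cells transiently transfected with GAL4-UAS reporter units for chimeric NR-Gal4 proteins, exposed to chemicals for 24 h. Reporter mRNA quantified by RT-PCR and capillary electrophoresis; gain of signal fitted relative to DMSO.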

[5] = molecular target: Oxysterols receptor LXR-beta (Homo sapiens) (UniProt P55055); assay: ATG_LXRb_TRANS: Attagene TRANS-FACTORIAL HepG2 Assay for human Liver X Receptor beta (LXRb) (AID 2282981; active = hit-call score of the fitted dose curve at least 0.9, where 1 is the maximum); details: HepG2 Attagene TRANS GAL4-LXRb reporter, mRNA
Sequence of Oxysterols receptor LXR-beta (Homo sapiens) (P55055 whole entry, looked up, the tested form may be a part): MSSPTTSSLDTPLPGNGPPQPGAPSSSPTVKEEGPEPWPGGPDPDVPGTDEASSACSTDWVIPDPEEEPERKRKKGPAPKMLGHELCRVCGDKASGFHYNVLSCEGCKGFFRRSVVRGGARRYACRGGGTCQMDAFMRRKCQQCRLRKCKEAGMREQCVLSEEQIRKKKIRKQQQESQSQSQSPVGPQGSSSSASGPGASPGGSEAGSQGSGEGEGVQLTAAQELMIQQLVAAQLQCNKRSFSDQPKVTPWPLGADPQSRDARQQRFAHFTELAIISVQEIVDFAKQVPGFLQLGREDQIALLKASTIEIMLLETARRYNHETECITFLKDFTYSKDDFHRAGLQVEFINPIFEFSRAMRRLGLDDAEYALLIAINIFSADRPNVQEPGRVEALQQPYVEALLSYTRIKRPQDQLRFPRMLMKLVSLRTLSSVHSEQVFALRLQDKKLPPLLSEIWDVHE
In short: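 Gain-of-signal mRNA reporter endpoint, DMSO as negative control. Transiently transfected HepG2 cells carrying the NR-Gal4 chimera and GAL4-UAS reporter units were treated 24 h; transcripts quantified by RT-PCR and capillary electrophoresis fluorescence.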

[6] = molecular target: Hepatocyte nuclear factor 4-alpha (Homo sapiens) (UniProt P41235); assay: ATG_HNF4a_TRANS: Attagene TRANS-FACTORIAL HepG2 Assay for human Hepatocyte Nuclear Factor 4 alpha (HNF4a) (AID 2282982; active = hit-call score of the fitted dose curve at least 0.9, where 1 is the maximum); details: HepG2 HNF4a transactivation reporter, mRNA readout
Sequence of Hepatocyte nuclear factor 4-alpha (Homo sapiens) (P41235 whole entry, looked up, the tested form may be a part): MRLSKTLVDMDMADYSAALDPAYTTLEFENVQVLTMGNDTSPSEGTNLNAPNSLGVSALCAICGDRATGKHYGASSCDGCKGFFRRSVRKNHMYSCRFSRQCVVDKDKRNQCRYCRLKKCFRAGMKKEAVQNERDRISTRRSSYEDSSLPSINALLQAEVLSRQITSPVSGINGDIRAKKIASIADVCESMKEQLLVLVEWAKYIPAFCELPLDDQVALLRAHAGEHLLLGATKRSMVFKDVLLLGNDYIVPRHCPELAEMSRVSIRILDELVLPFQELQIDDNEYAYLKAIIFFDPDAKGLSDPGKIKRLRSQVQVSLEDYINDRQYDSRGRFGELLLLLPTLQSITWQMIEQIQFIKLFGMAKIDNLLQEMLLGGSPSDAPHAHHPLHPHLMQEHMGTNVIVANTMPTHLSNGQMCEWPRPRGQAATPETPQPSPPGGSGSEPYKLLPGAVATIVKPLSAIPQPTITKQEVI
In short: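 Gain-of-signal mRNA induction, relative to DMSO vehicle, was read after 24 h compound treatment of HepG2 cells bearing transfected GAL4-UAS reporters. Detection used RT-PCR, 6-FAM primer extension and capillary electrophoresis.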

[7] = ATG_M_06_TRANS: Attagene TRANS-FACTORIAL HepG2 Assay for M06 Transcription Factor (Internal Marker) (AID 2282983; active = hit-call score of the fitted dose curve at least 0.9, where 1 is the maximum); details: HepG2 Attagene TRANS M06 internal marker reporter
In short: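 HepG2 cells transiently transfected with GAL4-UAS multiple reporter units, dosed 24 h. Reporter RNA reverse-transcribed, PCR-amplified, 6-FAM-labeled, HpaI-digested and quantified by capillary electrophoresis; this internal-marker signal fitted upward relative to DMSO.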

[8] = ATG_M_32_TRANS: Attagene TRANS-FACTORIAL HepG2 Assay for M32 Transcription Factor (Internal Marker) (AID 2282984; active = hit-call score of the fitted dose curve at least 0.9, where 1 is the maximum); details: HepG2 Attagene TRANS M32 internal marker reporter
In short: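 Capillary electrophoresis of 6-FAM-labelled reporter fragments gives the signal; data fitted for gain over DMSO negative control. Source: HepG2 cells bearing transient multiple reporter transcription units, 24 h exposure.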

[9] = molecular target: Transcriptional activator Myb (Homo sapiens) (UniProt P10242); assay: ATG_Myb_CIS: Attagene CIS-FACTORIAL HepG2 Assay for human Myeloblastosis (Myb) Proto-Oncogene Transcription Factor (AID 2282986); details: HepG2 Attagene CIS-FACTORIAL Myb reporter transcription; actives raise or lower the signal
Sequence of Transcriptional activator Myb (Homo sapiens) (P10242 whole entry, looked up): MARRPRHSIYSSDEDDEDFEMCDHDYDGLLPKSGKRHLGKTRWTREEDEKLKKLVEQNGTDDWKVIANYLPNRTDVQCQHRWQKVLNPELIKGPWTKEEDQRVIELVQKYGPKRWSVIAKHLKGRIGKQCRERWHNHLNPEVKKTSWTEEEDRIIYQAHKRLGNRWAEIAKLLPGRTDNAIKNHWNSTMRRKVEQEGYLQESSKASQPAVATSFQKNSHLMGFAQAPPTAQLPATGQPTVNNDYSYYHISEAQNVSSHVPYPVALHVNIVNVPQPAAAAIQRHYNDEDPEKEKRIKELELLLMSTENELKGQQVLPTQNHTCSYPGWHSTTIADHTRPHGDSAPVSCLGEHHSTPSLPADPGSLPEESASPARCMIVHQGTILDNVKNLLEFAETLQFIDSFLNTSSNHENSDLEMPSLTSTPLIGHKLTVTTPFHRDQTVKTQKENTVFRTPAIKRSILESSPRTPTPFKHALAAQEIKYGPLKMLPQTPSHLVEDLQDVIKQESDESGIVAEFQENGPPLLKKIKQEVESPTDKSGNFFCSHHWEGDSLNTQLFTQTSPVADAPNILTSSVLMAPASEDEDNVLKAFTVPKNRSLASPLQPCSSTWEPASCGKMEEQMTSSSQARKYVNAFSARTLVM
In short: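 HepG2, transient MRTU transfection (cis-element promoters, endogenous TF activity), 24 h compound exposure. Readout: reporter mRNA via RT-PCR, 6-FAM labeling, HpaI digest, capillary electrophoresis. Gain/loss fit vs DMSO.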

[10] = molecular target: Nuclear respiratory factor 1 (Homo sapiens) (UniProt Q16656); assay: ATG_NRF1_CIS: Attagene CIS-FACTORIAL HepG2 Assay for human Nuclear Respiratory Factor 1 (NRF1) Orphan Gene (AID 2282987); details: HepG2 NRF1 cis-element reporter, Attagene multiplex; actives raise or lower the signal
Sequence of Nuclear respiratory factor 1 (Homo sapiens) (Q16656 whole entry, looked up): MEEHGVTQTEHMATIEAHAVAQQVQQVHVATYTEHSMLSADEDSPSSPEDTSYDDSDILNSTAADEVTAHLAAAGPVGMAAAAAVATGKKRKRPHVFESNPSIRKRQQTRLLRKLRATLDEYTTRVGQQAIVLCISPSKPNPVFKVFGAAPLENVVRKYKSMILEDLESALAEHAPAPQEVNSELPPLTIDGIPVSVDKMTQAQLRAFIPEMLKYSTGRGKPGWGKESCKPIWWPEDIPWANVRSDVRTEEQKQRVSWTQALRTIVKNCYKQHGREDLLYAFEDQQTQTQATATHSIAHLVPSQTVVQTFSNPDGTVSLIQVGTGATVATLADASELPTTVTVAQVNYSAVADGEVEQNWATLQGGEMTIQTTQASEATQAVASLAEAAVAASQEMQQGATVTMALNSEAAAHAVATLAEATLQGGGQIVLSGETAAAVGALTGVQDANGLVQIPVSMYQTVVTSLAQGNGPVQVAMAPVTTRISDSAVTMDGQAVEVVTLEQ
In short: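 Endogenous NRF1-driven reporter transcription measured in transiently transfected human HepG2 liver cells. Readout: reporter mRNA by RT-PCR and capillary electrophoresis with fluorescence detection, 24 h post-dosing. Gain or loss of signal fitted relative to DMSO baseline.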

[11] = ATG_NFI_CIS: Attagene CIS-FACTORIAL HepG2 Assay for human Nuclear Factor I (NFI) (AID 2282989); details: HepG2 cis-regulatory reporter, NFI response element transcription; actives raise or lower the signal
In short: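 Endogenous TF activity in HepG2 cells transiently transfected with cis-element-driven multiplexed reporter units, read 24 h after dosing. Reporter mRNA quantified by RT-PCR, 6-FAM labelling, HpaI digestion and capillary electrophoresis; bidirectional fit versus DMSO.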

[12] = molecular target: Myc proto-oncogene protein (Homo sapiens) (UniProt P01106); assay: ATG_Myc_CIS: Attagene CIS-FACTORIAL HepG2 Assay for human Myelocytomatosis (Myc) Proto-Oncogene Transcription Factor (AID 2282990); details: HepG2, Attagene cis-reporter transcription factor activity; actives raise or lower the signal
In short: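 Transiently transfected HepG2 cells bearing cis-promoter reporter units for endogenous transcription factors; 24 h exposure. Reporter mRNA measured by RT-PCR, 6-FAM primer extension, HpaI cut and capillary electrophoresis; bidirectional fit relative to DMSO.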

[13] = ATG_NF_kB_CIS: Attagene CIS-FACTORIAL HepG2 Assay for human Nuclear Factor Kappa B (NF-kB) (AID 2282991); details: HepG2 Attagene cis-factorial NF-kB reporter mRNA; actives raise or lower the signal
In short: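 Read-out: reporter transcript levels quantified by RT-PCR plus capillary electrophoresis of 6-FAM-labelled, HpaI-cut fragments. Transfected HepG2 cells, 24 h compound exposure, endogenous NF-kB-driven cis element; gain or loss scored versus DMSO.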

[14] = ATG_NRF2_ARE_CIS: Attagene CIS-FACTORIAL HepG2 Assay for human Nuclear Factor Erythroid 2 Related Factor 2 (NFR2) response to Antioxidant Response Elements (ARE) (AID 2282992); details: HepG2 Attagene ARE/NRF2 reporter, transcription factor activity; actives raise or lower the signal
In short: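 Cis-factorial assay: transfected HepG2 reporter library, 24 h dosing, mRNA readout via RT-PCR/CE; DMSO-referenced bidirectional analysis.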

[15] = molecular target: Glucocorticoid receptor (Homo sapiens) (UniProt P04150); assay: ATG_GR_TRANS: Attagene TRANS-FACTORIAL HepG2 Assay for human Glucocorticoid Receptor (GR) (AID 2282978; active = hit-call score of the fitted dose curve at least 0.9, where 1 is the maximum;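 note: activators score as hits since higher reporter transcript over DMSO is fitted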); details: HepG2 Attagene TRANS GR reporter, mRNA transcription
Sequence of Glucocorticoid receptor (Homo sapiens) (P04150 whole entry, looked up, the tested form may be a part): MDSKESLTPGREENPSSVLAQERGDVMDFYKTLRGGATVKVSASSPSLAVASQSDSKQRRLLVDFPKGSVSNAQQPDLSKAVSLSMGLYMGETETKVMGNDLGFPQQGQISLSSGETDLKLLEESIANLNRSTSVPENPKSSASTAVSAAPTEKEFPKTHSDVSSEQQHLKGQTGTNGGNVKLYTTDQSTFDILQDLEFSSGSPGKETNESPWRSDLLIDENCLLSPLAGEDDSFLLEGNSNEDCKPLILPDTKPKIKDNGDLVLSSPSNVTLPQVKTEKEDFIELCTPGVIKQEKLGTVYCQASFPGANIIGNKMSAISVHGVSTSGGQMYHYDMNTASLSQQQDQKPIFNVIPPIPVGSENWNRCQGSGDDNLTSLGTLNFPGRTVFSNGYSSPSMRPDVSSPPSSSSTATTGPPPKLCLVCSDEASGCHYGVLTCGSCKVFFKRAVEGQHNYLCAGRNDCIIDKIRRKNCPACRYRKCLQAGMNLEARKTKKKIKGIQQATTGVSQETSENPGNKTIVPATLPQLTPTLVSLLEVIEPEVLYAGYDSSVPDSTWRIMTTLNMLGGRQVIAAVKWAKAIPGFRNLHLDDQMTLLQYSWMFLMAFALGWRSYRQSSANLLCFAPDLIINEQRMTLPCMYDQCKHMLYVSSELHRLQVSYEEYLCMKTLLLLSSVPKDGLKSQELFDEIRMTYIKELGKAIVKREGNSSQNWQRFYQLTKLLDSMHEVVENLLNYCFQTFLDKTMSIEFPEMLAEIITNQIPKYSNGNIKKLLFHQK
In short: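 Transient MRTU transfection of HepG2 (GAL4-UAS reporters, exogenous NR-GAL4 chimeras), 24 h dosing. Readout: reporter transcript via RT-PCR + capillary electrophoresis fluorescence. Positive direction vs DMSO baseline.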

[16] = molecular target: Estrogen-related receptor gamma (Homo sapiens) (UniProt P62508); assay: ATG_ERRg_TRANS: Attagene TRANS-FACTORIAL HepG2 Assay for human Estrogen-Related Receptor gamma (ERRg) (AID 2282977; active = hit-call score of the fitted dose curve at least 0.9, where 1 is the maximum;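 note: hits increase reporter signal over DMSO so potencies reflect activators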); details: HepG2 Attagene TRANS reporter, ERRg transactivation
In short: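 HepG2 cells transiently transfected with multiplexed GAL4-UAS reporter units and chimeric NR-Gal4 constructs were exposed to test chemicals for 24 h. Reporter mRNA was measured by RT-PCR, 6-FAM primer extension, HpaI digestion and capillary electrophoresis; gain-of-signal versus DMSO.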

[17] = molecular target: Bile acid receptor (Homo sapiens) (UniProt Q96RI1); assay: ATG_FXR_TRANS: Attagene TRANS-FACTORIAL HepG2 Assay for Farnesoid X Receptor (FXR) (AID 2282979; active = hit-call score of the fitted dose curve at least 0.9, where 1 is the maximum;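 note: hits raise reporter mRNA above DMSO so AC50 marks FXR activation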); details: HepG2 Attagene TRANS FXR-GAL4 reporter transcription
Sequence of Bile acid receptor (Homo sapiens) (Q96RI1 whole entry, looked up, the tested form may be a part): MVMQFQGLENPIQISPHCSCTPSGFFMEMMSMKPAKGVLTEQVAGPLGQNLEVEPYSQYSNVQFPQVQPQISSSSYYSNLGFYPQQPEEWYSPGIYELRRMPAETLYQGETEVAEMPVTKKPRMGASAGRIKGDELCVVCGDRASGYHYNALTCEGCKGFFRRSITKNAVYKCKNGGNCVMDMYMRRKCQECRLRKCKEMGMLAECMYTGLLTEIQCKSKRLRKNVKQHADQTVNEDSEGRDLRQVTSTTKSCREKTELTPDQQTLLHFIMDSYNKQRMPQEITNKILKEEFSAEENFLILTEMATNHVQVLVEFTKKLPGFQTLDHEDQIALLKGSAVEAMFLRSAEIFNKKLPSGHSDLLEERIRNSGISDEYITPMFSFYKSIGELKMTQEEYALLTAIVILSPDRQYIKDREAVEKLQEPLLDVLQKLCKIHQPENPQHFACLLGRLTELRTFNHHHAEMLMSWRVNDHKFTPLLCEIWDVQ
In short: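 HepG2 cells were transiently transfected with GAL4-UAS reporters driven by chimeric NR-Gal4 proteins and dosed for 24 h. Reporter mRNA was quantified by RT-PCR, fluorescent labelling, HpaI digestion and capillary electrophoresis, with gain of signal scored versus DMSO.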

[18] = molecular target: Nuclear receptor subfamily 4 group A member 2 (Homo sapiens) (UniProt P43354); assay: ATG_NURR1_TRANS: Attagene TRANS-FACTORIAL HepG2 Assay for human Nuclear Receptor Related Protein 1 (NURR1) (AID 2282985; active = hit-call score of the fitted dose curve at least 0.9, where 1 is the maximum); details: HepG2 Attagene TRANS reporter, mRNA readout
Sequence of Nuclear receptor subfamily 4 group A member 2 (Homo sapiens) (P43354 whole entry, looked up): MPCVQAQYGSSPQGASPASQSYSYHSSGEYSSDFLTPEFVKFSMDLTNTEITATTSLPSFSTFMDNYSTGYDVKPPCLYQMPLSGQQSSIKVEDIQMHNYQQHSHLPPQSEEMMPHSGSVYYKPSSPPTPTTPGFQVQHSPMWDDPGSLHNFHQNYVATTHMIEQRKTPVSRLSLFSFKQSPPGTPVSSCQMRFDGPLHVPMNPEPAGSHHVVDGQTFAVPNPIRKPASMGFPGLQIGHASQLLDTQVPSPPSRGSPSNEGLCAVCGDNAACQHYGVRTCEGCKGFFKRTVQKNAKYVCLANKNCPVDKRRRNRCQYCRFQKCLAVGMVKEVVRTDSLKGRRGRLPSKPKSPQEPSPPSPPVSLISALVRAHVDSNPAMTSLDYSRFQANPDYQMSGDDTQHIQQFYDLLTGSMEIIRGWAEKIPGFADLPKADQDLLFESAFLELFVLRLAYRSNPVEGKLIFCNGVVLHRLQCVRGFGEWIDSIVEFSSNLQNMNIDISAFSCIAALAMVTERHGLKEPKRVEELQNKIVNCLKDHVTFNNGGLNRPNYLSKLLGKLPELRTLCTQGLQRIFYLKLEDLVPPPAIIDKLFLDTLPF
In short: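 HepG2 / transient MRTU transfection / 24 h compound exposure / RT-PCR + CE fluorescence of reporter mRNA / gain-of-signal vs DMSO.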

Measured: AC50

Nc1ccc(N)cc1
active: [14] 11.5 µM and 12.4 µM
not listed: [15] | [16] | [17] | [18]
inactive: all other assays above

O=C(O)c1cc(I)cc(I)c1I
active: [14] 100 µM
not listed: [5] | [6] | [7] | [11] | [16] | [17] | [18]
inactive: all other assays above

NNCCO
inactive: [1] | [2] | [16] | [17] | [6] | [9] | [10] | [11] | [12] | [14]

CC(C)[N+](=O)[O-]
not listed: [4] | [16] | [17] | [18]
inactive: all other assays above

O=C(CBr)c1ccc(O)cc1
active: [14] 41.5 µM
inactive: [1] | [2] | [16] | [5] | [9] | [10] | [11] | [12]

C[C@H]1C(=O)O[C@@H]2CCN3CC=C(COC(=O)[C@](C)(O)[C@]1(C)O)[C@H]23
inactive: [1] | [2] | [3] | [17] | [7] | [9] | [10] | [11] | [12]

C[N+](C)(C)Cc1ccccc1
not listed: [7] | [8] | [13] | [14] | [15] | [16] | [18]
inactive: all other assays above

Cc1cc(C(F)(C(F)(F)F)C(F)(F)F)ccc1NC(=O)c1cccc(I)c1C(=O)NC(C)(C)CS(C)(=O)=O
inactive: [1] | [2] | [16] | [15] | [9] | [10] | [11] | [12] | [14]

CN(C)C(=S)S
active: [4] 24.8 µM | [14] 26.8 µM
not listed: [8] | [13] | [15] | [16] | [17]
inactive: all other assays above

CN(C)CCN(C)C
not listed: [3] | [7] | [16]
inactive: all other assays above

C1CN2CCN1CC2
not listed: [4] | [5] | [7] | [15] | [16] | [17]
inactive: all other assays above

O=C1C[C@@H]2OCC=C3CN4CC[C@]56c7ccccc7N1[C@H]5[C@H]2[C@H]3C[C@H]46
not listed: [5] | [6] | [7] | [9] | [15] | [16] | [17]
inactive: all other assays above

C=CCCl
not listed: [3] | [7] | [13] | [16] | [17] | [18]
inactive: all other assays above

CCCCCCCCCCBr
active: [14] 68.6 µM
not listed: [3] | [5] | [7] | [17]
inactive: all other assays above

CCOC(=O)Cc1ccccc1
not listed: [6] | [13] | [15] | [16] | [17]
inactive: all other assays above

CCOP(=S)(OCC)SCSc1cc(Cl)ccc1Cl
not listed: [4] | [6] | [7] | [13] | [14] | [16] | [17]
inactive: all other assays above

CCOP(=O)(OCC)OC(=CCl)c1ccc(Cl)cc1Cl
active: [14] 7.84 µM
inactive: [1] | [2] | [3] | [8] | [10] | [11] | [12] | [13]

Cc1cc(-c2cc(C)c(N)c(C)c2)cc(C)c1N
not listed: [3] | [5] | [6] | [7] | [8] | [16] | [17]
inactive: all other assays above

c1ccc2sc(SNC3CCCCC3)nc2c1
active: [12] 148 µM | [14] 80.6 µM
inactive: [1] | [2] | [15] | [4] | [8] | [18] | [9] | [10] | [11]

[F][Sn]([c]1ccccc1)([c]1ccccc1)[c]1ccccc1
inactive: [2] | [6] | [14]
active: [1] 0.326 µM | [9] 2.24 µM | [10] 0.294 µM | [11] 0.312 µM | [12] 2.12 µM | [13] 0.685 µM

c1ccc(-c2cccc(-c3ccccc3)c2)cc1
active: [18] 27.8 µM | [14] 40.9 µM
inactive: [1] | [2] | [4] | [5] | [10] | [11] | [12] | [13]

Clc1cnc(Oc2ccc(Oc3ncc(Cl)cc3Cl)cc2)c(Cl)c1
not listed: [3] | [4] | [7] | [8] | [15] | [16] | [17]
inactive: all other assays above
